These results are taken from PubChem BioAssay (NCATS).

The nature of assay [1]: Cell Viability - MRC5 (AID 434; calls by dose curve;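 further: potency means the concentration at half of the fitted maximal effect; cells exposed to compound for 40 hours at 37 °C; potency reflects cytotoxicity seen as loss of intracellular ATP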). The note with it: MRC5 lung fibroblast viability, qHTS. The gist of the method:
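AC50 values come from Hill-equation fits of intracellular ATP loss, measured by CellTiter-Glo luminescence. Normal lung fibroblasts (MRC5) had 40 hr compound treatment at 37 C, normalized between DMSO and 100 uM tamoxifen.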

Assay [2] can be described thus: Cellular Toxicity (caspase-3) Renal Proximal Tubule (AID 667).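 Further: cells exposed to compound for 16 hours at 37 °C before detection.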 The note with it: renal proximal tubule cells, primary cells freshly taken from rat, solvent-only wells 0%, staurosporine 100%; series mostly up to 91.7 µM. The gist of the method: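 Luminescent caspase 3/7 signal from peptide-aminoluciferin cleavage measures apoptosis in freshly isolated rat kidney proximal tubule cells after 16 h compound exposure. Concentration-response data are normalized to DMSO and 10 uM staurosporine, and AC50 values come from Hill equation fits.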

Assay [3] can be described thus: Cell Viability - LYMP1-003 - Assay at 24 hr (AID 963). Further: potency means the concentration at half of the fitted maximal effect. To be noted: LYMP1-003 lymphoblastoid cell viability; series mostly up to 92.2 µM. Put shortly: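 Concentration-response qHTS: ATP loss measured by CellTiter-Glo luminescence after 24 h compound exposure at 37 C. Cells were LYMP1-003 human lymphoblastoid, 2500 per well. AC50 derived via standard Hill equation modeling.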

Assay [4] is described as follows: Cell Viability - LYMP1-003 - Assay at 40 hr (AID 964). Further: nearly all actives have a fitted effect of over 60% in size. Further: potency means the concentration at half of the fitted maximal effect. The note with it: LYMP1-003 lymphoblastoid viability; series mostly up to 92.2 µM. The gist of the method:
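Viability is taken as cellular ATP, read by CellTiter-Glo luminescence after 40 h of compound exposure at 37 C. Cells: human lymphoblastoid line LYMP1-003 at 2500/well; AC50 values derived by Hill-equation fitting of concentration-response data.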

The nature of assay [5]: Cell Viability - LYMP1-002 - Assay at 24 hr (AID 993). Further: on the % scale 0 is the no-effect control and ±100 the full control effect. The note with it: LYMP1-002 lymphoblastoid cells viability; series mostly up to 92.2 µM. Put shortly: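 qHTS cytotoxicity at 24 h: CellTiter-Glo ATP luminescence in lymphoblastoid line LYMP1-002 incubated with compound at 37 °C. Concentration-response modeled with the Hill equation for AC50; tetraoctylammonium bromide served as positive control.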

A short description of assay [6]: qHTS assay for small molecule agonists of the antioxidant response element (ARE) signaling pathway measured by Nrf2-dependant transcriptional activity - cell viability counter screen (AID 720653; active means well fitted curve in the direction sought with a large enough effect in the repeat runs; an effect the other way counts as inactive or inconclusive; further: on the % scale 0 is the no-effect control and ±100 the full control effect). To be noted: ARE-bla HepG2 viability, CellTiter-Glo ATP luminescence, 16 h; max response: hits give low values. Put shortly:
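Cytotoxicity counter screen: intracellular ATP quantified by CellTiter-Glo luminescence in the same ARE-bla HepG2 plates, after 16 h compound exposure and a 2 h beta-lactamase substrate step.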
In general terms: qHTS replaces the single test concentration by a dilution series.

A short description of assay [7]: qHTS assay for cell viability of HEK293 cells (AID 743288). Further: on the % scale 0 is the no-effect control and ±100 the full control effect; nearly all actives have a fitted effect of over 50% in size. The note with it: ATP luminescence (CellTiter-Glo), 18 h; max response: hits give low values. Put shortly: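 ATP luminescence (CellTiter-Glo) reports metabolically competent cell number after parental HEK293 cells, 2,000/well, were treated with DMSO-dissolved compounds for 18 h at 37 C; reagent incubation 30 min, room temperature.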

The nature of assay [8]: qHTS assay for cell viability of the p53RE-bla HCT-116 cell line (AID 743292). Further: on the % scale 0 is the no-effect control and ±100 the full control effect; nearly all actives have a fitted effect of over 55% in size. The note with it: p53RE-bla HCT-116 viability, ATP luminescence, 16 h; series mostly up to 95 µM. Put shortly:
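Readout: CellTiter-Glo luminescence after 30 min RT. Treatment: compounds in DMSO, 16 h, 37 C. Cells: CellSensor p53RE-bla HCT-116, 4,000/well, preincubated 5 h.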

A short description of assay [9]: Cellular Toxicity (caspase-3) HUV-EC-C (AID 656).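 Further: 0% = DMSO basal and 100% = 100 µM tamoxifen.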 To be noted: HUV-EC-C cells, caspase-3 activation (apoptosis); series mostly up to 92.2 µM. Put shortly:
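Luminescent caspase-3/7 activation (aminoluciferin substrate cleavage) in HUV-EC-C cells after 16 hr compound exposure, 37°C. Signal normalized to DMSO basal and 100 uM tamoxifen as 100%; AC50 from concentration-response fitted with the Hill equation.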

Assay [10] is described as follows: Cellular Toxicity (caspase-3) NIH 3T3 (AID 666).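 Further: 0% = DMSO basal and 100% = 100 µM tamoxifen stimulation.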 The note with it: NIH 3T3 caspase-3 activation, apoptosis/toxicity; series mostly up to 92.2 µM. The gist of the method: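 Caspase-Glo 3/7 luminescence reported caspase activation in 1000 NIH 3T3 cells/well after 16 h compound exposure at 37 C. DMSO set basal and 100 uM tamoxifen set 100% stimulation; concentration-response modeled with the Hill equation for AC50.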

A short description of assay [11]: MultiTox-Fluor Cytotoxicity Assay - LYMP1-001 - Dead Cells (AID 946). Further: potency means the concentration at half of the fitted maximal effect. To be noted: LYMP1-001 lymphoblastoid cells, dead-cell protease fluorescence; series mostly up to 92.2 µM. The gist of the method:
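LYMP1-001 lymphoblastoid cells (2500/well) treated 16 h at 37 C. Dead-cell protease cleavage of bis-AAF-R110 read at Ex/Em 485/520. Normalized to DMSO and 15 uM tetraoctylammonium bromide; AC50 from Hill fits.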

Assay [12] is described as follows: Cell Viability - LYMP2-009 (AID 968). Further: nearly all actives have a fitted effect of over 55% in size. Further: potency means the concentration at half of the fitted maximal effect. To be noted: LYMP2-009 lymphoblastoid cell viability; series mostly up to 92.2 µM.
A short description of assay [13]: Cell Viability - LYMP2-013 (AID 970). Further: nearly all actives have a fitted effect of over 55% in size. Further: potency means the concentration at half of the fitted maximal effect. The note with it: LYMP2-013 lymphoblastoid cells viability; series mostly up to 92.2 µM. The gist of the method:
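qHTS cytotoxicity: ATP-dependent luminescence (CellTiter-Glo, 30 min room temperature) read after 24 h compound exposure at 37 C of 2500 LYMP2-013 lymphoblastoid cells per well. Concentration-response fitted with Hill equation to give AC50.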

Assay [14] in a line: Cell Viability - LYMP2-017 (AID 972).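 Further: cells exposed to compound for 24 hours at 37 °C; nearly all actives have a fitted effect of over 55% in size.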 Further: potency means the concentration at half of the fitted maximal effect. To be noted: LYMP2-017 lymphoblastoid cell viability; series mostly up to 92.2 µM. Put shortly:
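CellTiter-Glo luminescence (cellular ATP, 30 min RT) measured cytotoxicity after 24 hr compound treatment at 37 C. Cells were a human lymphoblastoid line, LYMP2-017, plated at 2500/well and incubated 5 hr first; concentration-response fitted with Hill equation for AC50.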

A short description of assay [15]: Cell Viability - LYMP2-025 (AID 976). Further: potency means the concentration at half of the fitted maximal effect. The note with it: LYMP2-025 lymphoblastoid cell viability; series mostly up to 92.2 µM. Put shortly:
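Cytotoxicity read as loss of intracellular ATP (luciferase luminescence) after 24 h compound treatment at 37 C. Uses LYMP2-025 lymphoblastoid cells in 1536-well format; Hill-equation modelling gives AC50; tetraoctylammonium bromide as positive control.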

Assay [16] is described as follows: Cell Viability - LYMP2-006 (AID 978).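 Further: cells exposed to compound for 24 hours; nearly all actives have a fitted effect of over 60% in size.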 Further: potency means the concentration at half of the fitted maximal effect. To be noted: LYMP2-006 lymphoblastoid cell viability, qHTS; series mostly up to 92.2 µM. The gist of the method: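 qHTS, 1536-well; 2500 cells/well, 5 hr 37 C; cpd 24 hr 37 C; CellTiter-Glo 30 min RT; luminescence. Tetraoctylammonium bromide pos. ctrl. AC50 via Hill eqn.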
Assay [17] is described as follows: Cell Viability - LYMP2-007 (AID 979).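 Further: cells exposed to compound for 24 h before reading; nearly all actives have a fitted effect of over 60% in size.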 Further: potency means the concentration at half of the fitted maximal effect. The note with it: LYMP2-007 lymphoblastoid cell viability; series mostly up to 92.2 µM. The gist of the method: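 AC50 values come from Hill-equation fits of luminescent intracellular ATP (CellTiter-Glo, 30 min, room temperature) following 24 h compound exposure at 37 C. Cells: LYMP2-007 lymphoblastoid line, 2500 per well, in complete culture medium.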

Assay [18] is described as follows: Cell Viability - LYMP2-010 (AID 981). Further: potency means the concentration at half of the fitted maximal effect. The note with it: LYMP2-010 lymphoblastoid cell viability, qHTS; series mostly up to 92.2 µM. Put shortly:
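CellTiter-Glo ATP luminescence measured cytotoxicity after 24 h compound exposure at 37 C. LYMP2-010 cells were seeded at 2500/well, with tetraoctylammonium bromide as control; concentration-response curves gave AC50 values by the Hill equation.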

A short description of assay [19]: Cell Viability - LYMP1-002 - Assay at 40 hr (AID 994). Further: nearly all actives have a fitted effect of over 60% in size. Further: potency means the concentration at half of the fitted maximal effect. To be noted: LYMP1-002 lymphoblastoid cell viability; series mostly up to 92.2 µM. The gist of the method: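 Cytotoxicity was read as loss of cellular ATP (CellTiter-Glo luminescence) after 40 hr compound exposure at 37 C of 2500 LYMP1-002 lymphoblastoid cells per well. Concentration-response data were fitted with the standard Hill equation to give AC50.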

Assay [20] is described as follows: Cell Viability - HepG2 (AID 433; calls by dose curve;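 further: potency means the concentration at half of the fitted maximal effect; cells exposed to compound for 40 hours; potency for ATP loss meaning cytotoxicity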). To be noted: qHTS. The gist of the method: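 ATP luminescence (CellTiter-Glo) after 40 h compound exposure, 37 °C, HepG2, 1500 cells/well, complete medium. Normalized: DMSO = basal, 100 uM tamoxifen = 100% inhibition. AC50 via standard Hill equation.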

“And” between values parts separate entries of the source, which are not always exact repeats. Equal entries are not always repeated. Values without a mark were called inactive. Records with an inconclusive call do not appear. The source made the active and inactive calls. Unless noted, the call rests on the fitted dose curve; in most records, active means well fitted curve in the direction sought with a large enough effect; inconclusive means small, poorly fitted or top-dose-only effect, or another doubt; inactive means no such curve, though single readings can be large; an effect the other way counts as inactive or inconclusive. Where only a bound is given, the exact number is not on record here.

As for `c1cc(OCC2CO2)cc(OCC2CO2)c1` (centres undefined), the Potency in assay [1] was 34.7 µM (active). The result in [2] was inactive. Moreover, the Potency result in [3], in assay [4], in [5] and in [8] was “inactive” throughout. The max response in [6] was -40% and -11.6%; in assay [7] it was -14.2%.

Regarding `C=CC(=O)OCCOCCOC(=O)C=C`, the Potency result in assay [9], in assay [10] and in assay [8] was “inactive” throughout. The compound was called inactive in assay [2]. For the same compound, the Potency was 50.1 µM (active) in assay [11]; 31.6 µM (active) in assay [3]; 25.1 µM (active) in assay [4]; 20 µM (active) in assay [12]; 25.1 µM (active) in assay [13]; 20 µM (active) in assay [14]. In addition, the Potency is 31.6 µM (active) in assay [15]; 25.1 µM (active) in assay [16]; 25.1 µM (active) in assay [17]; 15.8 µM (active) in assay [18]; 25.1 µM (active) in assay [19]. Also, the max response in assay [6] was -8.93%.

Take `O=[N+]([O-])c1cc([N+](=O)[O-])c2ccc(S(=O)(=O)O)cc2c1O`: the Potency in assay [20] and in assay [1] was more than 92 µM in each case. Further, the Potency entry in assay [9], in [10], in assay [11], in assay [3], in assay [4] and in [12] was “inactive” throughout. In addition, the Potency entry in assay [13], in assay [14], in assay [15], in assay [16], in [17] and in [18] was “inactive” throughout. Moreover, the Potency entry in [5], in assay [19] and in assay [8] was “inactive” each time. In addition, the outcome in assay [2] was inactive. For the same compound, the figures for the max response in assay [6] and in assay [7] were 17.2% and -2.67%, respectively.

As to `c1ccc2c(c1)-c1cccc3c1c-2cc1ccccc13`, the Potency in assay [20] and in assay [1] was more than 92 µM throughout. Moreover, the Potency entry in [9], in [10], in assay [11], in assay [3], in assay [4] and in assay [12] was “inactive” each time. In addition, the Potency result in assay [13], in assay [14], in [15], in [16], in assay [17] and in assay [18] was “inactive” each time. Further, the Potency result in assay [5], in assay [19] and in assay [8] was “inactive” in each case. Besides, the compound was called inactive in [2]. For the same compound, the max response in [6] was -12.4% and -4.83%; in assay [7] it was -13.5% and -14.9%.
